This is part of a sample that, as a whole, favours compounds with a hit. Of some 79,000 tested, about 15% had one in any assay. Unmarked numbers belong to inactive results. Rule as the data show it: active = growth inhibition above about 70%; inactive = the rest.

The assay is described as follows: NCI Yeast Anticancer Drug Screen. Data for the wt1 strain (AID 149).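 Also: 0% = growth of vehicle-treated wt1 cultures.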 To be noted: S. cerevisiae wt1 strain (SPY 50644) growth inhibition; at 11.0 µM; active compounds read high. Summed up: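 wt1 strain grown with compound or vehicle; inhibition taken from the growth difference.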
Consider `CN(C)CC(CN(C)C)C(=O)/C=C/c1ccc(Cl)cc1Cl`, for which the growth inhibition was -6%.

In the case of `c1ccc2c(c1)ccn2CCc1c[nH]c2ccccc12`, the growth inhibition is -19%.

Consider `Cc1ccccc1NC(=O)c1c(C)oc2c1C(=O)c1ccccc1C2=O`, for which the growth inhibition was -23%.

`CC(C)OC(=O)NNc1c(Cl)cc(Cl)cc1Cl`: the growth inhibition is -4%.

Consider `COc1ccc2nc3cccc([N+](=O)[O-])c3c(NCCNCCO)c2c1`, for which the growth inhibition was 20%.

`COc1ccc2c(c1)CCCC(Br)C2=O` (stereo unspecified): the growth inhibition was 17%.

For the compound `CCC(OC(C)=O)C1CC(C(C)C)CCC1C` (stereo unspecified), the growth inhibition is -2%.

With `O=S(=O)(c1cccc(C(F)(F)F)c1)N1c2ccccc2-n2cccc2C1c1cccnc1` (stereo unspecified), the growth inhibition is 55%.

`c1ccc(-c2cc(C3CO3)c3ccccc3n2)cc1` (stereo unspecified): the growth inhibition is -5%.

`COc1ccc(/C=C2\SC(=S)N(/C=C3\C(=O)N(c4ccccc4)N=C3C)C2=O)cc1OC`: the growth inhibition is 11%.

On to `CC1=CC(=C(c2ccc(N)c(C)c2)c2ccc(N)c(C)c2)C=CC1=N`, for which the growth inhibition was 7%.

With `CC1C(c2ccccc2)SC(=N)N1C` (stereo unspecified), the growth inhibition is -2%.

Take `CC(/C=C/c1ccc([N+](=O)[O-])o1)=N/N1CC(CN2CCOCC2)OC1=O` (stereo unspecified): the growth inhibition was 36%.

As for `C=CC(C)(C)N1C(=O)C(C(C)=O)=C(O)C1Cc1c[nH]c2ccccc12` (stereo unspecified), the growth inhibition was 3%.

On to `O=C1c2cccc3cccc(c23)C(=O)N1CCNCCN1C(=O)c2cccc3cccc(c23)C1=O`, for which the growth inhibition was -1%.

Take `Cc1ccc([N+](=O)[O-])c2c(NCCC[N+](C)(C)[O-])c3ccccc3nc12`: the growth inhibition is 2%.
